Activity calls are given as the source filed them. How the calls were made is not given here.
Experiment: inhibitors of Cryptococcus chitosan production, flow cytometry, Cibacron Brilliant Red staining (AID 1347148);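 further: compound exposure lasted three days at 37 degrees C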
Details: Cryptococcus neoformans chitosan, hits give low values; at 10 µM unless noted

Fold fluorescence, inactive:
CCCCC[C@@H](O)/C=C/[C@H]1[C@H](CCCCCCC(=O)O)[C@H](O)C[C@@H]1O 3.58, CCCCC[C@@H](O)/C=C/[C@H]1[C@@H]2C/C(=C/CCCC(=O)O)O[C@@H]2C[C@@H]1O 4.1, CCCCC[C@@H](O)/C=C/[C@H]1[C@H](C/C=C\CCCC(=O)O)[C@H](O)C[C@H]1O 4.85, C[C@@H](COc1ccccc1)N(CCCl)Cc1ccccc1 6.47 [at 164.6 µM], CCCCCCCCCCCCCCCC(=O)OC[C@@H](COP(=O)(O)O)OC(=O)CCCCCCCCCCCCCCC 3.86, COC(=O)[C@H]1[C@@H]2C[C@@H]3c4[nH]c5ccccc5c4CCN3C[C@H]2CC[C@H]1O 3.91 [at 141.1 µM], CCCCCCCCCCCCCCCCOC[C@@H](COP(=O)([O-])OCC[N+](C)(C)C)OC 4.86, CCCCCCOC(=O)C1(O)CC2OC1(C)n1c3ccccc3c3c4c(c5c6ccccc6n2c5c31)C(=O)NC4 (stereo not given) 4.72 [at 9.3 µM], CC1(COc2ccc(C[C@@H]3SC(=O)NC3=O)cc2)CCCCC1 5.39, C=C1CC[C@@H](O)C/C1=C/C=C1\CCC[C@]2(C)[C@@H]1CC[C@H]2[C@@H](C)CC[C@H](O)C(C)(C)O 6.63, C1CCC[C@H]2CCCN3CC[C@@H](CCCCCC[C@@H]4CCCN5CC[C@@H](CC1)O[C@@H]45)O[C@@H]23 6.06 [at 11.2 µM], Nc1ncnc2c1ncn2[C@@H]1CCCO1 2.55 [at 243.6 µM], C=C[C@@H]1CN2CCC1C[C@H]2[C@H](O)c1ccnc2ccc(OC)cc12 (stereo not given in full) 3.61 [at 154.1 µM], N#Cc1cc2c(OC[C@@H](O)CN3CCN(C(c4ccccc4)c4ccccc4)CC3)cccc2[nH]1 3.58 [at 107.2 µM], CCCCCCCCCCCCCCCCCCOC[C@@H](COP(=O)([O-])OCC[N+](C)(C)C)OC(C)=O 3.94, COc1ccc(CCCO[C@@H](Cn2ccnc2)c2ccc(OC)cc2)cc1 7.02 [at 136.4 µM], C[C@H](N)C1CCC(C(=O)Nc2ccncc2)CC1 (stereo not given in full) 2.94 [at 202.1 µM], CC[C@H]1/C=C(\C)C[C@@H](C)C[C@@H](OC)[C@@H]2O[C@](O)(C(=O)C(=O)N3CCCC[C@@H]3C(=O)O[C@@H](/C(C)=C/[C@H]3CC[C@H](O)[C@@H](OC)C3)[C@@H](C)[C@H](O)CC1=O)[C@@H](C)C[C@H]2OC 13.8 [at 63.1 µM], CCCCCCCCCCCCCCCCOC[C@@H](COP(=O)([O-])OCC[N+](C)(C)C)OC(=O)NC 5.1, CCCCC[C@@H](O)/C=C/[C@H]1[C@@H]2C/C(=C/CCCC(=O)O)C[C@@H]2C[C@@H]1O 4.8, COC(=O)C1=C(C)NC(C)=C(C(=O)OCCSc2ccccc2)[C@H]1C 8.74 [at 138.3 µM], C[C@@H](/C=C/c1cccc(Oc2ccc(F)cc2)c1)N(O)C(N)=O 6.07 [at 158.1 µM], CNC(=O)[C@@H]1O[C@H](n2cnc3c(NCc4cccc(I)c4)ncnc32)C(O)[C@@H]1O (stereo not given in full) 4.36 [at 98 µM], CCCCCCCC/C=C\CCCCCCCCOC[C@@H](COP(=O)([O-])OCC[N+](C)(C)C)OC(C)=O 3.92, CCCCC[C@@H](O)/C=C/[C@H]1[C@H](CCCCCCC(=O)O)C(=O)C[C@@H]1O 4.03, CCCCCCCCCCCCCCC[C@H](O)[C@@H](CO)NC(=O)CCCCCCC 6.03, CCCCC[C@@H](O)/C=C/[C@H]1[C@H](C/C=C\CCCC(=O)O)[C@@H]2CO[C@H]1C2 4.13, O=C(O)CCC/C=C\C[C@H]1[C@H](/C=C/[C@H](O)COc2cccc(C(F)(F)F)c2)[C@@H](O)C[C@H]1O 4.62, OC[C@@H]1NC[C@H](O)[C@H](O)[C@H]1O 8.15 [at 306.4 µM], COC1=C2C[C@H](C)C[C@@H](OC)[C@@H](O)[C@H](C)/C=C(\C)[C@@H](OC(N)=O)[C@H](OC)/C=C\C=C(/C)C(=O)NC(=CC1=O)C2=O 25.2 [at 89.2 µM], CCCCCCCCCCCCCCCCCCOC[C@@H](COP(=O)([O-])OCC[N+](C)(C)C)OC 5.31, CN(CCc1ccc(Cl)c(Cl)c1)C[C@H](O)COc1ccc(NS(C)(=O)=O)cc1 3.81 [at 111.8 µM], CCCCCCCCCCCCCC[C@H](F)C(=O)O 6.01, OC[C@@H]1NC[C@@H](O)[C@H](O)[C@H]1O 7.48 [at 306.4 µM], C[S@](=O)c1ccc(-c2nc(-c3ccc(F)cc3)c(-c3ccncc3)[nH]2)cc1 8.78 [at 132.5 µM], COc1cc2c3cc1Oc1c(OC)c(OC)cc4c1[C@H](Cc1ccc(OC(=O)c5ccc([N+](=O)[O-])cc5)c(c1)Oc1ccc(cc1)C[C@H]3N(C)CC2)N(C)CC4 5.83 [at 66 µM], CN=C(NC#N)Nc1ccc(C2=NNC(=O)C[C@@H]2C)cc1 7.2 [at 175.9 µM], CCCCCCCC/C=C\CCCCCCCC(=O)OC[C@H](O)COP(=O)(O)O 3.84, C=CCNC1=C2C[C@H](C)C[C@@H](OC)[C@@H](O)[C@H](C)/C=C(\C)[C@@H](OC(N)=O)[C@H](OC)/C=C\C=C(/C)C(=O)NC(=CC1=O)C2=O 7.27 [at 85.4 µM]

Fold fluorescence, active:
CCCCCCCCCCCCCCCC(=O)C1=C(O)[C@H](CO)OC1=O 2.82 [at 135.7 µM]
